A selection: hits, their analogues and other compounds. The true share with any hit is near 10%.
Luciferase inh – Firefly luciferase inhibition profiling of diverse chemical library using quantitative high-throughput screening | Luciferin 4-monooxygenase (Photinus pyralis), P08659 | purified P. pyralis luciferase, luminescence, biochemical | Potency, µM (highest dose often 115 µM), usual class: inhibitors | hit rate 2.5% among 76,000 | AID 1347043, 2019; further: nearly all actives have a fitted effect of over 65% in size
Target sequence (P08659 whole entry, looked up): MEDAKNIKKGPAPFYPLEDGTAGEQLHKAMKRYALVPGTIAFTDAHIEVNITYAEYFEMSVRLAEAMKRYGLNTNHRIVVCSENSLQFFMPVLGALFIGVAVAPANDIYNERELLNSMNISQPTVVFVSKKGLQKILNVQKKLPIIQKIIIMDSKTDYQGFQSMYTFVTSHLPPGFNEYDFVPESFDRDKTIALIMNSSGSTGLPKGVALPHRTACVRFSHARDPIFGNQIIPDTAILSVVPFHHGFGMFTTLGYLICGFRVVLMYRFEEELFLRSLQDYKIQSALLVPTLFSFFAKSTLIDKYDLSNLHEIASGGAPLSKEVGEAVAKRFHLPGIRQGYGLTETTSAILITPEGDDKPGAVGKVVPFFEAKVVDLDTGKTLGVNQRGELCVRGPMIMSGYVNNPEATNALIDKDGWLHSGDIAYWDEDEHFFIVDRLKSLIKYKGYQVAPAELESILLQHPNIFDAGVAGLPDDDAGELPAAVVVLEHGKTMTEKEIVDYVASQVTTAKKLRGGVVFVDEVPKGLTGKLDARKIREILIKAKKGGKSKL
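Inhibitors were tested against purified firefly luciferase in a biochemical, low-substrate format (both substrates at 10uM) and luminescence measured with a CCD imager.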
GPT2 inhibitor – Primary qHTS assay for inhibitors of Glutamate pyruvate transaminase 2 (GPT2). Recombinant GPT2, coupled pyruvate oxidase/HRP Amplex Red fluorescence. Potency, µM (doses to about 57.7 µM), hits mostly inhibitors. hit rate 0.25% among 100,000; further: nearly all actives have a fitted effect of over 60% in size
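Fluorescence read-out: pyruvate from GPT2 turnover coupled to pyruvate oxidase, HRP and Amplex Red (0.2mM ThPP, 0.2U/mL PO and HRP, 50uM Amplex final). Substrates 250uM a-KG, 2mM L-alanine; enzyme 10ng/uL; 30 min RT.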
3T3 cytotox – Cytotoxic Profiling in NIH 3T3 Cell Line of Diverse Libraries Using Quantitative High-Throughput Screening; NIH 3T3 viability, CellTiter-Glo ATP luminescence, 48-72 h; Potency, µM (doses to about 96.7 µM), usual class: inhibitors; hit rate 4.3% among 94,000; AID 1345082, 2018; further: nearly all actives have a fitted effect of over 55% in size
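Cells were seeded at 400 per well, treated with pin-transferred compound, and kept 48 or 72 hr at 37 °C before CellTiter-Glo addition and luminescence imaging of cellular ATP.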
hNpr1 antagonist – Natriuretic polypeptide receptor (hNpr1) antagonism - Primary qHTS. hit rate 1.6% among 76,000. HEK293 hNpr1 GloSensor cGMP, ANP-stimulated luminescence. Atrial natriuretic peptide receptor 1 (Homo sapiens), P16066. Potency, µM (top dose mostly 46.3 µM), usual class: inhibitors; calls by dose curve; further: nearly all actives have a fitted effect of over 60% in size
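Compound pre-incubated 30 min at room temperature on GloSensor-loaded HEK293 cells stably carrying hNpr1 and the pGS-40F cGMP biosensor. Stimulation uses hNppA at 0.1 nM final; luminescence is taken at baseline and 20 min post-agonist.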
HEK293 tox – Cytotoxic Profiling in HEK 293 Cell Line of Diverse Libraries Using Quantitative High-Throughput Screening | HEK 293 viability, ATP luminescence (CellTiter-Glo), 48-72 h | Potency, µM (top dose mostly 115 µM), hits mostly inhibitors | hit rate 6.6% among 94,000; further: nearly all actives have a fitted effect of over 60% in size
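Viability of HEK 293 cells, plated at 250 cells/well, was judged by cellular ATP after compound treatment for 48 or 72 hr. Luminescence was imaged 10 min after CellTiter-Glo addition at room temperature.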
Numbers stand for hits; n = inactive; u = inconclusive; x = no result shown. Unless noted, the call rests on the fitted dose curve; in most records, active means well fitted curve in the direction sought with a large enough effect; inconclusive means small, poorly fitted or top-dose-only effect, or another doubt; inactive means no such curve, though single readings can be large; an effect the other way counts as inactive or inconclusive.

SMILES | Luciferase inh | GPT2 inhibitor | 3T3 cytotox | hNpr1 antagonist | HEK293 tox
COCCNC(=O)c1ccc2oc(-c3ccc(OC)nc3)nc2c1 | x | n | n | x | u
COCC(=O)N1CCCN(c2ccnc3ccnn23)CC1 | x | n | n | x | n
CN1CCN(c2ccc(-c3cc4c(ccn4C)c(C(=O)NCc4cnccn4)n3)cc2)CC1 | u | n | u | n | 45µM
CN1CCC(NC(=O)c2nc3nc(-c4ccccc4)c(-c4cccc(O)c4)cc3n2C)CC1 | n | n | 11µM | n | 35µM
O=c1[nH]c(N2CCOCC2)nc2c1CCN(Cc1ccc(Br)cc1)CC2 | n | n | n | n | n
CCCCCCCOc1cc2c(cc1/C(C)=C/c1ccc(C(=O)O)cc1)C(C)(C)CCS2(=O)=O | x | n | x | x | x
COc1ccc(C2(C(=O)NCCc3ncc(C)n3C3CC3)CC2)cc1 | n | n | n | n | u
COc1cccc(CNC(=O)C2CCCN(Cc3cccc(-c4ccccc4OC)c3)C2)c1 (configuration not stated) | x | n | u | x | u
Cc1ccc(S(=O)(=O)N[C@H]2CO[C@H]3[C@@H]2OC[C@H]3O)cc1 | n | n | n | n | n
Cc1cc(CN2CCC3(C2)C(=O)N(Cc2ccccc2)c2ccccc23)no1 (configuration not stated) | n | n | u | n | 50µM
CC1=C[C@@H](CN(C)CCC#N)[C@H](C(C)C)C[C@H]1Cc1nnc(-c2ccccc2F)o1 | n | n | u | u | 79.4µM
CCC(C)NC(=O)c1cc(-c2ccc(C(F)(F)F)cc2)nc2c1cnn2C (configuration not stated) | x | x | u | x | n
COc1ccccc1Nc1ccnc(N2CCC(C(=O)NCCc3ccc(F)cc3)CC2)n1 | x | n | u | x | u
CN1CCN(C(=O)c2ccc3oc(-c4cccnc4)nc3c2)CC1 | x | n | n | x | n
CN1CCN([C@@H]2[C@H](O)[C@H](CO)O[C@@H]2CN(Cc2ccc(Cl)cc2)Cc2cccc(Cl)c2)CC1 | n | n | 28µM | u | u
COc1ccccc1Nc1ccnc(N2CCN(C(=O)NC3CCCC3)CC2)n1 | x | n | 32µM | x | 45µM
CCC(C)NC(=O)c1cc(-c2cccc(F)c2)nc2c1cnn2C (configuration not stated) | x | x | u | x | 89µM
COC(=O)CNC(=O)c1cc(-c2cccc(F)c2)nc2c1cnn2C | x | x | u | x | n
O=C(NCCOc1ccccc1)c1cnc2n1CCN(Cc1ccc3[nH]ccc3c1)CC2 | n | n | u | n | u
O=C(c1c(F)cccc1F)N1CCC(OC2CCN(Cc3ccccc3)CC2)CC1 | n | n | n | n | n
CSc1ccc(-c2ccc3c(c2)C(=O)N2CCN(C(=O)CCC(=O)O)C[C@H]2C(=O)N3)cc1 | 32µM | n | n | n | n
COc1ccccc1Nc1ncc2c(n1)CN(C(=O)c1cc3ccccc3n1C)CCN2 | n | n | u | n | 71µM
COc1ccc(-c2ccnc(N[C@H]3CO[C@H]4[C@@H]3OC[C@@H]4NS(=O)(=O)c3ccc(NC(C)=O)cc3)n2)cc1 | n | n | u | u | 39.8µM
O=C(NC1CCCCCC1)C1CCCN(c2ccnc3ccnn23)C1 (configuration not stated) | x | n | u | x | 79.4µM
O=C1c2cnc(-c3cccc(O)c3)nc2OCCN1c1cccc(C(F)(F)F)c1 | n | u | u | n | u
SMILES | Luciferase inh | GPT2 inhibitor | 3T3 cytotox | hNpr1 antagonist | HEK293 tox
C/C=C/C=C/C=C/C(=O)N(C)C(C(=O)NC(C)C(=O)N1CCCC1C(N)=O)C(C)C (configuration not stated) | x | n | x | x | x
CN(C)c1ccc(C(=O)N[C@H]2CO[C@H]3[C@@H]2OC[C@@H]3Nc2nccc(-c3cccs3)n2)cc1 | u | n | u | n | 44.7µM
Cn1c(CNC(=O)C2(Cc3ccccc3)CCCCC(=O)N2)nc2ccccc21 (configuration not stated) | n | n | u | n | u
O=C(NCC(F)(F)F)C1CN(c2ccccc2)C(=O)N1 (configuration not stated) | n | n | n | n | u
COCCN1C(=O)CCc2cc(NC(=O)COC)ccc21 | n | n | n | n | n
Cc1cc(CN2CCn3c(nn(-c4ccc(C(F)(F)F)cc4)c3=O)C2)no1 | x | n | u | x | 89µM
CCN1c2cc(C(=O)Nc3ccc(Br)cc3)ccc2C(=O)N2CCCCCC21 (configuration not stated) | n | n | 39.8µM | n | u

Screening data (PubChem BioAssay)
